Results: PubChem BioAssay (NCATS)
Several values for one entry are separate records, joined by “and”; a condition that tells them apart may be missing. Equal entries are not always repeated. Results filed as inconclusive are left out. Activity calls are given as the source filed them. Unless noted, calls come from the whole dose curve; as a rule, active = well fitted curve in the direction sought with a large enough effect; inconclusive = small, poorly fitted or top-dose-only effect, or another doubt; inactive = no such curve, though single readings can be large; an effect the other way counts as inactive or inconclusive.

Columns and labels:
[1] = target: ATP-dependent 6-phosphofructokinase (Trypanosoma brucei brucei) (UniProt O15648); test: qHTS Validation Assay to Find Inhibitors of T. brucei phosphofructokinase (AID 485368); conditions: T. brucei PFK enzyme assay, qHTS 7-point titration; at 57.5 µM (top of the series)
ATP-dependent 6-phosphofructokinase (Trypanosoma brucei brucei), sequence (O15648 whole entry, looked up): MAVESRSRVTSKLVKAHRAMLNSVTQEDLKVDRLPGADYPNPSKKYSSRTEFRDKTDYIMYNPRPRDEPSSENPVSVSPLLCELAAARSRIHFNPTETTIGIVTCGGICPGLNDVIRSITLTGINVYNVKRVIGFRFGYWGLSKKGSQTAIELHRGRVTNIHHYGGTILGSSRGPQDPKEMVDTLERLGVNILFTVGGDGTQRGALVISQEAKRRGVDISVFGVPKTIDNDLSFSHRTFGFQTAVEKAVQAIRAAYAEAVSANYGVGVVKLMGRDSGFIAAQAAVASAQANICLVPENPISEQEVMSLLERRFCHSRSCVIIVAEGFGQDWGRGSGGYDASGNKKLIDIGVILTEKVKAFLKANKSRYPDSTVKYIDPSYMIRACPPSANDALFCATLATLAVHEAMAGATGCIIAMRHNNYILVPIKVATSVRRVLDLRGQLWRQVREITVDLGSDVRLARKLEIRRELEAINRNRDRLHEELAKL
Outline: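 Compounds (up to 57 uM, titration series) were pinned into substrate buffer, then 1.25 nM PFK added; after 45 min at room temperature, ADP product was quantified by ADP-Glo luminescence and concentration-response curves fitted.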

[2] = target: Bile acid receptor (Homo sapiens) (UniProt Q96RI1); test: qHTS assay for small molecule agonists of farnesoid X receptor signaling (AID 588527; calls by dose curve;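 note: 0% = vehicle basal and 100% = reference agonist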); conditions: HEK293T FXR-UAS-bla, beta-lactamase ratio, 16 h; activation: hits give high values
Bile acid receptor (Homo sapiens), sequence (Q96RI1 whole entry, looked up): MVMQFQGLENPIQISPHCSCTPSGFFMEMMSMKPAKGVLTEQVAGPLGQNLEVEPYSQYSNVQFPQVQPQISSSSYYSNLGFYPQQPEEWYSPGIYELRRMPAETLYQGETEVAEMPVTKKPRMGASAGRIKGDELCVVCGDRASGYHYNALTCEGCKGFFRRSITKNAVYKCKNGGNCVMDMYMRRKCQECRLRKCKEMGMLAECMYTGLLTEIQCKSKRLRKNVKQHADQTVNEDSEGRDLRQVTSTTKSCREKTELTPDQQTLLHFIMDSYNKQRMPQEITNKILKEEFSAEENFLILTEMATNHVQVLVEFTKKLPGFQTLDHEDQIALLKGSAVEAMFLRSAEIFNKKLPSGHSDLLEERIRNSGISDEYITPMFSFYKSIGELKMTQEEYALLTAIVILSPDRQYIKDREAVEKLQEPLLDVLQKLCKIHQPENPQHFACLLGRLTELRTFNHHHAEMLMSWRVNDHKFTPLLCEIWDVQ
Outline: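 FXR-UAS-bla HEK293T, 10% dialyzed FBS; cpds up to 92 uM titration, 16 h 37 C; CCF4 dye 2 h RT; fluorescence. Normalized to chenodeoxycholic acid 100 uM (100%) and DMSO (0%); Hill fit gives EC50, efficacy.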

[3] = Cell Viability - BJ (AID 421; calls by dose curve;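 note: potency is the fitted concentration of half-maximal effect; cells exposed to compound for 40 hours at 37 °C before readout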); conditions: BJ fibroblast viability, qHTS
Outline: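 Luminescent ATP signal (CellTiter-Glo, 20 min at room temperature) served as the read-out of viable BJ cells after 40 hours of compound treatment. Responses were scaled between DMSO and 100 uM tamoxifen, and AC50 values were obtained by Hill modeling.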

[4] = Cell Viability - Jurkat (AID 426;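 active = dose-dependent loss of cell ATP signal giving a full or clear fitted curve, ranked by lower potency value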; note: potency is the fitted concentration of half-maximal effect); conditions: qHTS
Outline: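 Jurkat (Clone E6-1) cells, 5000/well in complete medium, exposed to compounds for 40 hr at 37C; intracellular ATP measured by CellTiter-Glo luminescence after 20 min at room temperature. AC50 from Hill fits.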

[5] = Cell Viability - Hek293 (AID 427;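 active = compounds whose dose-response curve shows a full or clear partial loss of cell viability, called from curve shape rather than a numeric limit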;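 note: potency is the fitted concentration of half-maximal effect; cells exposed to compound for 40 hours at 37 °C before reading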); conditions: qHTS
Outline: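 Luminescent ATP read-out (CellTiter-Glo, 20 min RT) after 40 hr compound exposure at 37 °C in complete medium. Signal normalized to DMSO (basal) and 100 uM tamoxifen (100% inhibition); concentration-response fitted with the standard Hill equation to give AC50.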

[6] = Cell Viability - HepG2 (AID 433; calls by dose curve;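 note: potency is the fitted concentration of half-maximal effect; potency for ATP loss meaning cytotoxicity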); conditions: qHTS
Outline: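 HepG2 hepatocellular carcinoma cells (1500/well) were treated with compounds for 40 h at 37 °C in complete medium; intracellular ATP was read by CellTiter-Glo luminescence. Data were normalized to DMSO and 100 uM tamoxifen, and AC50 came from Hill fits.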

[7] = Cell Viability - MRC5 (AID 434; calls by dose curve;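 note: potency is the fitted concentration of half-maximal effect; potency reflects cytotoxicity seen as loss of intracellular ATP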); conditions: MRC5 lung fibroblast viability, qHTS
Outline: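 MRC5 normal human lung fibroblasts, 1500 cells/well, exposed to compound for 40 hr at 37 C. Cellular ATP was read by CellTiter-Glo luminescence; data normalized to DMSO and 100 uM tamoxifen, with AC50 from Hill fits.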

[8] = Cell Viability - SK-N-SH (AID 435; calls by dose curve;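 note: potency is the fitted concentration of half-maximal effect; compound exposure lasted 40 h at 37 °C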); conditions: SK-N-SH neuroblastoma cell viability qHTS
Outline: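 SK-N-SH human neuroblastoma cells (1500/well) were exposed to compounds in complete medium for 40 h at 37 °C, and intracellular ATP was then measured by CellTiter-Glo luminescence. AC50 was taken from Hill fits, normalized to DMSO and 100 uM tamoxifen.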

[9] = Cell Viability - N2a (AID 540); conditions: N2a mouse neuroblastoma cell viability; at 92.2 µM (top of the series);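 note: plate controls were DMSO alone for no effect and tamoxifen control for full effect; nearly all actives have a fitted effect of over 45% in size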
Outline: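 Mouse neuroblastoma N2a cells, 1500/well, exposed to compounds 40 h at 37 °C in complete medium. Viability measured as cellular ATP by CellTiter-Glo luminescence; AC50 from Hill fits of concentration-response.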

[10] = Cell Viability - NIH 3T3 (AID 541); conditions: NIH 3T3 cell viability, qHTS; at 92.2 µM (top of the series);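 note: plate controls were DMSO alone for no effect and tamoxifen positive control for full effect; nearly all actives have a fitted effect of over 25% in size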
Outline: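 Mouse NIH 3T3 fibroblasts, 1000 cells/well, rested 5 hr at 37 °C, then exposed to compound for 40 hr at 37 °C in complete medium. Viability read as intracellular ATP by CellTiter-Glo luminescence; AC50 from Hill-equation fits of concentration-response data.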

[11] = Cell Viability - HUV-EC-C (AID 542); conditions: HUV-EC-C endothelial cell viability, qHTS; series mostly up to 92.2 µM; note: % is set by controls: 0 for no effect and ±100 for the full control effect; nearly all actives have a fitted effect of over 35% in size
Outline: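 HUV-EC-C human vascular endothelial cells, 1000/well, exposed to compound for 40 hr at 37 °C in complete medium. Intracellular ATP was read by CellTiter-Glo luminescence. AC50 came from Hill-equation fits of concentration-response data.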

[12] = Cell Viability - H-4-II-E (AID 543); conditions: H-4-II-E rat hepatoma viability; series mostly up to 92.2 µM; note: % is set by controls: 0 for no effect and ±100 for the full control effect; nearly all actives have a fitted effect of over 35% in size
Outline: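 Rat hepatoma H-4-II-E cells, 1500 per well, treated 40 h at 37 °C in complete medium. Cellular ATP read by CellTiter-Glo luminescence; AC50 from Hill fits of concentration-response.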

[13] = Cell Viability - SH-SY5Y (AID 544); conditions: SH-SY5Y neuroblastoma cell viability; series mostly up to 92.2 µM;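 note: 0% = DMSO alone and -100% = 100 µM tamoxifen; nearly all actives have a fitted effect of over 55% in size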
Outline: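 SH-SY5Y human neuroblastoma cells (1500/well) incubated 5 h, then compound-treated 40 h at 37 °C in complete medium. Viability read as intracellular ATP by CellTiter-Glo luminescence after 20 min; AC50 from Hill-equation fits of qHTS concentration-response.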

[14] = Cell Viability - Renal Proximal Tubule (AID 545); conditions: renal proximal tubule cells viability; series mostly up to 91.7 µM;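 note: 0% = DMSO only and -100% = 100 µM tamoxifen; nearly all actives have a fitted effect of over 40% in size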
Outline: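 Primary rat renal proximal tubule cells (1000/well) were treated with compounds for 40 hr at 37 °C in complete medium. Intracellular ATP was measured by CellTiter-Glo luminescence, and AC50 values came from Hill-equation fits of concentration-response data.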

[15] = Cell Viability - Mesenchymal (AID 546); conditions: mesenchymal cells viability, qHTS; series mostly up to 91.7 µM;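 note: cells exposed to compound for 40 hours before reading; 0% = DMSO only and -100% = 100 µM tamoxifen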
Outline: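 Human kidney mesenchymal cells from normal renal glomeruli, 1000 cells/well, rested 5 hr at 37 °C, then treated 40 hr at 37 °C in complete medium. Cellular ATP read by CellTiter-Glo luminescence; AC50 from Hill-equation fits.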

[16] = qHTS Assay for Identification of Small Molecule Inducers of Hypoxia Response (AID 2120; active = well fitted curve in the direction sought with a large enough effect in the signal ratio, with a control signal flat, not every such curve was filed as active; the % refers to the signal ratio; note: 0% is about no effect); conditions: hypoxia response reporter cells, beta-lactamase ratio readout; series mostly up to 104 µM
Outline: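 HRE-bla ME-180 cells in Opti-MEM with 0.5% dialyzed FBS, pre-plated 4-5 h, then compound titration for 17 h at 37 degrees Celsius. CCF4 loaded 2.5 h at room temperature; 460/530 nm ratio gave %Activity and AC50 for induction.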

[17] = target: Estrogen receptor (Homo sapiens) (UniProt P03372); test: qHTS assay for small molecule agonists of estrogen receptor alpha signaling (AID 588514; calls by dose curve;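 note: 0% = vehicle only and 100% = reference agonist; nearly all actives have a fitted effect of over 70% in size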); conditions: ER-alpha-UAS-bla HEK293, beta-lactamase ratio, 18 h; series mostly up to 76.8 µM
Estrogen receptor (Homo sapiens), sequence (P03372 whole entry, looked up): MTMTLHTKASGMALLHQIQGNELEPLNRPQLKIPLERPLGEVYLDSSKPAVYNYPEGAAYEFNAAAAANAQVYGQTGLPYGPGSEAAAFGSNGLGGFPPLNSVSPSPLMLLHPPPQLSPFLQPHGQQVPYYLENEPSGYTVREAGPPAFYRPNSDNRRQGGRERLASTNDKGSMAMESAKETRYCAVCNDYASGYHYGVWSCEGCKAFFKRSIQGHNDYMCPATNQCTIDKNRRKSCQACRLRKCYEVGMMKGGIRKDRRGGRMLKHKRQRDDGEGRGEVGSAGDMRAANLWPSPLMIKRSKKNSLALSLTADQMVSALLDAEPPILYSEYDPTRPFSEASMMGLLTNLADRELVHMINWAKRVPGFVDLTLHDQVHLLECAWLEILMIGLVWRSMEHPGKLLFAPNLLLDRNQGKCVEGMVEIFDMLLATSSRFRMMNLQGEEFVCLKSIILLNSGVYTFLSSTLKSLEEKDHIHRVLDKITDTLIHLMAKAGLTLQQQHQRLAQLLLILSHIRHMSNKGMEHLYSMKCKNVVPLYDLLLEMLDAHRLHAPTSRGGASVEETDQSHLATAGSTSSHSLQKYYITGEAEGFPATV
Outline: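 ER-alpha-UAS-bla GripTite HEK293 cells, 5000/well in 2% charcoal/dextran-stripped FBS medium, treated with compound titrations 18 h at 37 C. CCF4 beta-lactamase read by fluorescence after 2 h RT; normalised to 20 nM 17-beta-estradiol (100%) and DMSO (0%), Hill fit for EC50 and efficacy.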

[18] = target: Glucocorticoid receptor (Homo sapiens) (UniProt P04150); test: qHTS assay for small molecule agonists of glucocorticoid receptor signaling (AID 588532; active = well fitted curve in the direction sought with a large enough effect in the signal ratio, with a control signal flat; the % refers to the signal ratio;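 note: 100% = dexamethasone at 0.1 µM and 0% = DMSO only wells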); conditions: HeLa MMTV-bla, beta-lactamase ratio, agonist, 18 h; hits give high values; percent of dexamethasone control, DMSO zero
Glucocorticoid receptor (Homo sapiens), sequence (P04150 whole entry, looked up): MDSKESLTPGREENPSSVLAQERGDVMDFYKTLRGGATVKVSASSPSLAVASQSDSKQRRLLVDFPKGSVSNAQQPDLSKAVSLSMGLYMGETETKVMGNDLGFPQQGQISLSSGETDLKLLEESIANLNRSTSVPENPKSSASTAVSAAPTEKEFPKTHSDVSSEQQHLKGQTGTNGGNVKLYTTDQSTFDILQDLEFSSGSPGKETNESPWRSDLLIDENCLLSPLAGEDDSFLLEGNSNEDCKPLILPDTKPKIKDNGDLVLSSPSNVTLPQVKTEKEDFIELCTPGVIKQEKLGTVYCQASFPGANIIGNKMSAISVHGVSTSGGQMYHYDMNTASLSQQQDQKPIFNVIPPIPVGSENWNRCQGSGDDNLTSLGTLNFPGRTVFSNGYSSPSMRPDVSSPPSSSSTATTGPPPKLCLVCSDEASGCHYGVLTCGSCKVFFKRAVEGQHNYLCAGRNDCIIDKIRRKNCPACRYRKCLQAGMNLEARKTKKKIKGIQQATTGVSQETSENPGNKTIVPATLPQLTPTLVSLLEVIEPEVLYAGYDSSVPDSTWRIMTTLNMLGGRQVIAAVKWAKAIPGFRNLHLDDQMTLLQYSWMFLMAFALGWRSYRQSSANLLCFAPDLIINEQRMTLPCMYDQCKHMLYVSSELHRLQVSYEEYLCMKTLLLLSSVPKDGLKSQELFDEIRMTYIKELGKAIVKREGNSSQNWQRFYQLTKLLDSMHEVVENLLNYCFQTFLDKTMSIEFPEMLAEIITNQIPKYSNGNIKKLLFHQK
Outline: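 HeLa GRE-bla reporter cells; 18 h compound exposure at 37 C; 2 h CCF4 loading at room temperature; fluorescence at 460 and 530 nm; EC50 by Hill equation.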

[19] = target: Glutathione peroxidase 1 (Homo sapiens) (UniProt P07203); test: Primary qHTS Assay for Inhibitors of Recombinant Selenoprotein Glutathione Peroxidase 1 (GPX1) (AID 1845191); conditions: recombinant GPX1, GR-coupled NADPH fluorescence, 15 min; series mostly up to 48.8 µM; note: nearly all actives have a fitted effect of over 65% in size
Glutathione peroxidase 1 (Homo sapiens), sequence (P07203 whole entry, looked up): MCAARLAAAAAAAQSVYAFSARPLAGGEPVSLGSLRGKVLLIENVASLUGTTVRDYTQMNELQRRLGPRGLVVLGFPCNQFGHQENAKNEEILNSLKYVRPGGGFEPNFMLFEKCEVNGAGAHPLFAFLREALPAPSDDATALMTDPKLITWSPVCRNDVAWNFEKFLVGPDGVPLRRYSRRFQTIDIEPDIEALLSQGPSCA
Outline: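 GR-coupled assay: compounds preincubated 30 min at room temperature with GPX1, then reaction started with CHP; final 10 nM GPX1, 1 mM GSH, 0.5 mM CHP, 0.5 mM NADPH, 100 nM GR, 0.01% BSA, pH 7.5 Tris buffer. NADPH fluorescence (340/450 nm) read at 0 and 15 min.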

[20] = target: Phospholipid hydroperoxide glutathione peroxidase GPX4 (Homo sapiens) (UniProt P36969); test: Primary qHTS Assay for Inhibitors of Recombinant Selenoprotein Glutathione Peroxidase 4 (GPX4) (AID 1845192); conditions: recombinant GPX4, GR-coupled NADPH fluorescence, 15 min; series mostly up to 50 µM; note: nearly all actives have a fitted effect of over 65% in size
Phospholipid hydroperoxide glutathione peroxidase GPX4 (Homo sapiens), sequence (P36969 whole entry, looked up): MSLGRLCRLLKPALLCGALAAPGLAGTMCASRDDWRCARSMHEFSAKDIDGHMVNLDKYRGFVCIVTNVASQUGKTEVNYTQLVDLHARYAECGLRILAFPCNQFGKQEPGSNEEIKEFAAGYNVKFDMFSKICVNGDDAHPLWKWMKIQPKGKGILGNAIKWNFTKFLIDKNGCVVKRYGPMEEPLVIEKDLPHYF
Outline: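 GR-coupled assay: recombinant GPX4 preincubated 30 min with compound at room temperature; final 200 nM GPX4, 1 mM GSH, 0.5 mM cumene hydroperoxide, 0.5 mM NADPH, 100 nM GR, 0.01% BSA, pH 7.5 Tris. NADPH fluorescence (340/450 nm) read at 0 and 15 min.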

CN1C2CCC1CC(OC(=O)C(CO)c1ccccc1)C2 (stereo not given)
inactive: outcome [1]

N[C@@H](Cc1ccc(O)c(O)c1)C(=O)O
inactive: activation [2] 1.53%

Cc1ccccc1O
inactive: Potency [3] > 92 µM | Potency [4] > 92 µM | Potency [5] > 92 µM | Potency [6] > 92 µM | Potency [7] > 92 µM | Potency [8] > 92 µM | activity change, negative = cytotoxicity [9] 4.57% | activity change, negative = cytotoxicity [10] 8.87% | outcome [11] | outcome [12] | outcome [13] | outcome [14] | outcome [15] | outcome [16] | Potency [17] | activation [18] 1.9% and -0.638% | Potency [19] | Potency [20]
